# Measured values: PubChem BioAssay AID588727 (Southern Research Specialized Biocontainment Screening …, 2011)
# Hit rate of the full screen: of about 350,000 compounds, about 450 (0.13%) were called active. How the calls were made is not given here. Only a sample is shown. Measured potencies and affinities stand elsewhere.
# Assay: inhibitors of VEEV TC-83 cytopathic effect, confirmation, Vero cells (AID 588727)
# Conditions: VEEV TC-83 cytopathic effect inhibition, at 20 µM
# [1] = stronger effect = higher value unless noted
# [2] = measured here: 10K pilot screen inhibition, stronger effect = higher value
smiles,measurement,setting,value
CC(=O)c1cccc(-n2c(CCC(=O)O)ccc2-c2cccs2)c1,inhibition,[1],inactive
COc1ccc(-c2nnc(SCC(=O)c3cccs3)n2-c2ccc(Cl)cc2)cc1,inhibition,[1],8.15% (inactive)
O=C(N/N=C/c1cccnc1)C12CC3CC(CC(C3)C1)C2,inhibition,[1],2.16% (inactive)
Cc1[nH]c2ccc(F)cc2c1CCN(Cc1cccnc1)C(=S)Nc1cccc(F)c1,inhibition,[1],2.61% (inactive)
O=C(O)/C(=C\c1ccc(-c2ccc(F)cc2)o1)c1ccccc1,inhibition,[1],1.57% (inactive)
COc1cccc(/C=C2/CCC(CN(C)C)C2=O)c1 (stereo not given),inhibition,[1],48.7% (inactive)
CN(C)CC1CC/C(=C\c2ccc(O)cc2)C1=O (stereo not given),inhibition,[1],inactive
O=C(CSc1nc2c([nH]c3ccccc32)c(=O)n1-c1ccccc1F)NCC1CCCO1 (stereo not given),inhibition,[1],9.1% (inactive)
CCCN(Cc1nnc(-c2cccs2)o1)C(=O)c1cccc(S(=O)(=O)N2CCOCC2)c1,inhibition,[1],3.36% (inactive)
O=C(c1cc(S(=O)(=O)N2CCCCC2)ccc1F)N1CCCCC1,inhibition,[1],2.62% (inactive)
Cc1nn(-c2ccccn2)c(C)c1Oc1ccccc1O,inhibition,[1],0.59% (inactive)
Cc1cc(C)nc(-n2nc(C)c(Oc3ccccc3O)c2C)n1,inhibition,[1],2.08% (inactive)
CCOc1ccc(-c2ccc(SCc3ccccn3)nn2)cc1,inhibition,[1],8.3% (inactive)
Cc1[nH]c(C)c(S(=O)(=O)N2CCN(c3cccc(Cl)c3)CC2)c1C(=O)N1CCCC1,inhibition,[1],1.13% (inactive)
Cc1[nH]c(C)c(S(=O)(=O)N2CCN(c3cccc(C(F)(F)F)c3)CC2)c1C(=O)N1CCCC1,inhibition,[1],0.9% (inactive)
N=C1C(c2nc(-c3ccc(F)cc3)cs2)=C(O)CN1CCCN1CCOCC1,inhibition,stronger effect = higher value,1.67% (inactive)
same,inhibition,[2],0.31%
S=C(NCCCN1CCOCC1)N1CCN(c2nc(-c3ccc(Cl)cc3)cs2)CC1,inhibition,[1],1.38% (inactive)
CCc1cc(=O)oc2cc(C)cc(OC(C)C(=O)NCCN3CCOCC3)c12 (stereo not given),inhibition,[1],2.06% (inactive)
CC(C)CCSc1nc2ccccc2[nH]1,inhibition,[1],0.68% (inactive)
COc1ccc(OC)c(C(=O)COC(=O)COc2ccccc2F)c1,inhibition,[1],0.88% (inactive)
Cc1ccc(OCCCCN2CCC(C)CC2)c(Br)c1,inhibition,[1],0.3% (inactive)
Cc1ccc(OCCCCN2CCCCC2)c(Br)c1,inhibition,[1],inactive
CN(Cc1ccccc1)C(=O)COC(=O)c1cc(Cl)nc(Cl)c1,inhibition,[1],2.37% (inactive)
Cc1ccc(NC(=O)c2cccc(S(=O)(=O)N3CCN(C)CC3)c2)cc1F,inhibition,[1],inactive
CCOc1ccc(C(=O)Nc2sc3c(c2C(=O)OC)CC(C)(C)NC3(C)C)cc1,inhibition,[1],10.2% (inactive)
COC(=O)c1c(NC(=O)c2ccccc2)sc2c1CC(C)(C)NC2(C)C,inhibition,[1],1.35% (inactive)
COc1ccc(NC(=O)C2CCN(S(=O)(=O)c3cccc4nonc34)CC2)cc1,inhibition,[1],1.18% (inactive)
O=C(O)c1cccc(N/N=C/c2cc(Br)cc(Br)c2O)c1,inhibition,[1],0.48% (inactive)
O=C(O)c1ccccc1NN=Cc1ccccc1,inhibition,[1],0.89% (inactive)
COc1ccc(CN2CCN(c3ccccc3F)CC2)cc1O,inhibition,[1],0.89% (inactive)
CCc1ccc(Nc2nc(N3CCOCC3)nc(N3CCOCC3)n2)cc1,inhibition,[1],0.26% (inactive)
Cn1cc(Br)c(C(=O)NNC(=O)c2ccc(Cl)cc2)n1,inhibition,[1],0.65% (inactive)
CCCCC#Cc1cncc(C(=O)NN)c1,inhibition,[1],1.61% (inactive)
CC1CCN(c2ccc(C(=O)O)cc2NS(=O)(=O)c2ccc(Br)cc2)CC1,inhibition,[1],inactive
CC(=O)Nc1cccc(Oc2ncnc3scc(-c4ccccc4)c23)c1,inhibition,[1],11% (inactive)
CC(=O)Nc1cccc(Oc2ncnc3scc(-c4ccc(C)cc4)c23)c1,inhibition,[1],7.98% (inactive)
CCOC(=O)N1CCN(C(=O)CCNS(=O)(=O)c2ccccc2)CC1,inhibition,[1],1.37% (inactive)
CCOC(=O)c1[nH]c(COC(=O)c2ccccc2NC(=O)c2ccco2)c(C(=O)OCC)c1C,inhibition,stronger effect = higher value,1.08% (inactive)
same,inhibition,[2],3.34%
CCCCN(C(=O)CSc1nc(CCC)cc(=O)[nH]1)c1c(N)n(Cc2ccccc2)c(=O)[nH]c1=O,inhibition,[1],0.91% (inactive)
O=c1oc(C2(O)CCCCC2)cc2ccccc12,inhibition,[1],0.11% (inactive)
O=c1oc(C2(O)CCCCC2)cc2ccc(Br)cc12,inhibition,stronger effect = higher value,0.16% (inactive)
same,inhibition,[2],1.56%
COc1ccc(OC)c(NC(=O)c2ccc3c(c2)OCO3)c1,inhibition,[1],inactive
CCCc1nc2c(s1)CCc1onc(-c3cccc([N+](=O)[O-])c3)c1-2,inhibition,[1],0.11% (inactive)
CN1CCN(c2ccc(NC(=O)c3ccc(-c4ccc(Cl)cc4)o3)cc2)CC1,inhibition,[1],10.7% (inactive)
CN1CCN(c2ccc(NC(=O)c3ccc(-c4ccc(Br)cc4)o3)cc2)CC1,inhibition,[1],9.39% (inactive)
O=C(CN(C(=O)c1csnn1)c1cccc(C(F)(F)F)c1)NCCc1ccccc1,inhibition,[1],inactive
O=[N+]([O-])c1ccc(-[n+]2c(-c3ccccc3)cc(-c3ccccc3)cc2-c2ccccc2)cc1,inhibition,[1],2.23% (inactive)
O=[N+]([O-])c1cccc(C2=NC(c3ccccc3)CO2)c1 (stereo not given),inhibition,[1],0.23% (inactive)
O=C1CCC(C(=O)N2CCN(c3ccc(F)cc3)CC2)CN1CC1CCCCC1 (stereo not given),inhibition,[1],0.83% (inactive)
Cc1onc(-c2ccccc2)c1C(=O)NNC(=S)NC(=O)c1ccc(Br)cc1,inhibition,[1],3.29% (inactive)
Cc1onc(-c2ccccc2)c1C(=O)NC(=S)NNC(=O)c1ccc(O)cc1O,inhibition,[1],12.2% (inactive)
Nc1nnnn1/N=C/C(Br)=C/c1ccccc1,inhibition,[1],12.1% (inactive)
BrC(=C\c1ccccc1)/C=N/n1cnnc1,inhibition,[1],5.75% (inactive)
Cc1ccc(-c2cc(C(F)F)n3ncc(C(=O)N4CCN(c5ccccn5)CC4)c3n2)cc1,inhibition,[1],8.27% (inactive)
O=C(NCc1ccccc1)c1ncn[nH]1,inhibition,[1],inactive
O=C(Nc1ccccc1Cl)C1CCCN(S(=O)(=O)c2ccc(-n3cnnn3)cc2)C1 (stereo not given),inhibition,[1],0.96% (inactive)
Cc1ncc(CN2CCCC(C(=O)Nc3ccc(-c4cccc(F)c4)cc3)C2)cn1 (stereo not given),inhibition,[1],5.3% (inactive)
Cc1ncc(CN2CCCC(C(=O)Nc3ccc(-c4ccco4)cc3)C2)n1C (stereo not given),inhibition,[1],5.05% (inactive)
Cn1cc(CN2CCC(C(=O)Nc3cccc(-c4cccc(F)c4)c3)CC2)cn1,inhibition,[1],5.64% (inactive)
COc1cccc(-c2ccc(NC(=O)C3CCCN(Cc4cnc(C)s4)C3)cc2)c1 (stereo not given),inhibition,[1],2.02% (inactive)
COc1cccc(-c2ccc(NC(=O)C3CCCN(Cc4cnn(C)c4C)C3)cc2)c1 (stereo not given),inhibition,[1],23.7% (inactive)
COc1cccc(-c2ccc(NC(=O)C3CCCN(Cc4cnn(C(C)C)c4)C3)cc2)c1 (stereo not given),inhibition,[1],21.3% (inactive)
